Assay [1] is described as follows: qHTS assay to identify small molecule agonists of H2AX (AID 1224845; active means well fitted activation curve with a large enough effect in the signal ratio in the repeat runs, not every such curve was filed as active; the % refers to the signal ratio). The essentials: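 Wild-type CHO-K1 cells plated overnight, then exposed 3 hr at 37C to compounds at 15 concentrations (0.76% DMSO). Lysed, then HTRF anti-pH2AX(S139)-cryptate/anti-H2AX-d2 detection after 24 hr at room temperature; emissions 665 and 620 nm.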
In general terms: In qHTS, concentration-response curves come from the screen itself.

A short description of assay [2]: qHTS assay to identify small molecule agonists of the hypoxia (HIF-1) signaling pathway (AID 1224846; active means well fitted activation curve with a large enough effect in the signal ratio in the repeat runs, not every such curve was filed as active; the % refers to the signal ratio). The essentials:
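Reporter induction in HRE-bla ME-180 cells is taken as agonism: cells sit 5 hrs after plating, receive compounds or DMSO only, incubate 17 hrs at 37C under 5% CO2, and are loaded with CCF4-AM for beta-lactamase FRET measurement.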

Assay [3] in a line: qHTS assay to identify small molecule agonists of H2AX - cell viability counter screen (AID 1224847; calls by dose curve; further: top concentration of the series differs between compounds; nearly all actives have a fitted effect of over 30% in size). The essentials:
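Wild-type CHO-K1 cells (10% FBS medium) were plated overnight at 37C, exposed to compounds at 15 concentrations for 3 hr at 37C (0.76% DMSO final), and viability was read as CellTiter-Glo luminescence after 30 min at room temperature.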

A short description of assay [4]: qHTS RealTime-Glo MT Cell Viability Assay in HepG2 cells - 24 hour (AID 1224867). Further: nearly all actives have a fitted effect of over 50% in size. The essentials:
(§1)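 Compound treatment began 5 h after plating HepG2 cells (600/well) with NanoLuc luciferase and prosubstrate. Plates stayed at 37 C for 40 h; luminescence was captured at six time points, 0 h through 40 h.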

Assay [5] is described as follows: qHTS RealTime-Glo MT Cell Viability Assay in HEK293 cells - 32 hour (AID 1224868). Further: top concentration of the series differs between compounds; nearly all actives have a fitted effect of over 50% in size. The essentials: (§2)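 Quantitative high-throughput screen of the Tox21 10K library in HEK293: cells and RealTime-Glo reagents plated together, compound added at 5 h, luminescence monitored through 40 h at 37 C.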
Assay [6] in a line: A CellTox Green Cytotoxicity Assay to monitor cytotoxicity in HEK293 cells - 0 hour (AID 1224869). Further: nearly all actives have a fitted effect of over 50% in size. The essentials:
(§3)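 Tox21 screen in HEK293: membrane-impermeant cyanine dye fluoresces on binding dead-cell DNA; compound pinned 5 h post-seeding, plates held at 37 C, signal read repeatedly through 40 h.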

Assay [7] in a line: qHTS RealTime-Glo MT Cell Viability Assay in HepG2 cells - 40 hour (AID 1224870). Further: nearly all actives have a fitted effect of over 50% in size. An outline of the steps:
(§4)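 HepG2 cells mixed with RealTime-Glo MT reagents (NanoLuc plus cell-permeant prosubstrate) were seeded at 600 cells/well, incubated 5 h at 37 C/5% CO2, then pinned with compounds in DMSO; nonlytic luminescence tracked viability during 40 h treatment.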

Assay [8] is described as follows: A CellTox Green Cytotoxicity Assay to monitor cytotoxicity in HEK293 cells - 40 hour (AID 1224871). Further: nearly all actives have a fitted effect of over 45% in size. Further: potency means the concentration at half of the fitted maximal effect. An outline of the steps: as §3
Assay [9] can be described thus: qHTS RealTime-Glo MT Cell Viability Assay in HEK293 cells - 16 hour (AID 1224872). The essentials: as §2
Assay [10] is described as follows: qHTS RealTime-Glo MT Cell Viability Assay in HepG2 cells - 8 hour (AID 1224873). Further: nearly all actives have a fitted effect of over 55% in size. An outline of the steps: as §4
Assay [11] in a line: qHTS RealTime-Glo MT Cell Viability Assay in HEK293 cells - 40 hour (AID 1224874). Further: nearly all actives have a fitted effect of over 50% in size. The note with it: RealTime-Glo luminescence; max response: active compounds read low. The essentials: (§5)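 HEK293 + NanoLuc + prosubstrate, 600 cells/well; 5 h, 37 C/5% CO2; compound 23 nL in DMSO by pintool; 37 C; luminescence read at 0, 8, 16, 24, 32 and 40 h time points.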
Assay [12] in a line: A CellTox Green Cytotoxicity Assay to monitor cytotoxicity in HEK293 cells - 24 hour (AID 1224875). Further: nearly all actives have a fitted effect of over 45% in size. Further: potency means the concentration at half of the fitted maximal effect. The essentials: as §3
Assay [13] can be described thus: A CellTox Green Cytotoxicity Assay to monitor cytotoxicity in HepG2 cells - 16 hour (AID 1224876). Further: nearly all actives have a fitted effect of over 45% in size. The essentials: (§6)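 Measurements at 0, 8, 16, 24, 32 and 40 h of treatment captured CellTox Green fluorescence in HepG2 cells that had been co-plated with reagent and preincubated 5 h at 37 C/5% CO2.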
A short description of assay [14]: qHTS RealTime-Glo MT Cell Viability Assay in HepG2 cells - 32 hour (AID 1224877). Further: nearly all actives have a fitted effect of over 55% in size. An outline of the steps: as §1
Assay [15] can be described thus: A CellTox Green Cytotoxicity Assay to monitor cytotoxicity in HepG2 cells - 24 hour (AID 1224878). Further: nearly all actives have a fitted effect of over 45% in size. Further: potency means the concentration at half of the fitted maximal effect. The essentials:
as §6

A short description of assay [16]: qHTS RealTime-Glo MT Cell Viability Assay in HEK293 cells - 0 hour (AID 1224880). The essentials:
as §5

Assay [17] in a line: A CellTox Green Cytotoxicity Assay to monitor cytotoxicity in HEK293 cells - 32 hour (AID 1224881). Further: nearly all actives have a fitted effect of over 40% in size. Further: potency means the concentration at half of the fitted maximal effect. An outline of the steps:
as §3

The nature of assay [18]: qHTS assay to identify small molecule agonists of the estrogen related receptor (ERR) signaling pathway from Tox21 library (AID 1224849; calls by dose curve; further: nearly all actives have a fitted effect of over 15% in size). The following applies: ERR reporter cell line, ONE-Glo luciferase, 18 h; at 92.4 µM (top of the series) unless noted. The essentials: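 Tox21 compounds tested for ERR agonism in an NTP reporter cell line: 18 h treatment at 37 C, then ONE-Glo luminescence.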

A short description of assay [19]: A CellTox Green Cytotoxicity Assay to monitor cytotoxicity in HepG2 cells - 40 hour (AID 1224879). Further: nearly all actives have a fitted effect of over 40% in size. Further: potency means the concentration at half of the fitted maximal effect. The essentials: as §6

Values without a mark were called inactive. Results filed as inconclusive are left out. Active and inactive are the calls of the source. Unless noted, the call rests on the fitted dose curve; in most records, active means well fitted curve in the direction sought with a large enough effect in the repeat runs; inconclusive means weak or mixed curves; inactive means no such curve, though single readings can be large; an effect the other way counts as inactive or inconclusive.
On the % scale 0 is the no-effect control and ±100 the full control effect.

Turning to `C=C(C)C(=O)OC(C)C`, the Potency result in assay [1], in assay [3], in assay [4], in [5], in assay [6] and in [7] was “inactive” each time. Further, the Potency result in assay [8], in [9], in assay [10], in assay [12], in [13] and in [14] was “inactive” in each case. Further, the Potency entry in assay [15], in assay [16] and in assay [17] was “inactive” in each case. The call in [2] was inactive. In addition, in [11], the max response is 6%.

Regarding `CN1CCC(=C2c3ccccc3CCc3sccc32)CC1`, the Potency result in assay [1], in assay [3], in assay [4], in assay [6], in assay [7] and in [9] was “inactive” throughout. Also, the Potency entry in assay [10], in assay [12], in [14] and in assay [17] was “inactive” in each case. Moreover, the result in assay [2] was inactive. Further, in assay [18], the activity change, positive = activation was -9.84% [at 42.5 µM]. Besides, the Potency in [15] and in [19] was 23.9 µM (active) in each case.

On to `CCCCCCCCCCCCCCCC(=O)OC/C=C(C)/C=C/C=C(C)/C=C/C1=C(C)CCCC1(C)C`, for which the Potency entry in assay [1], in [3], in assay [4], in assay [5], in [6] and in assay [7] was “inactive” each time. Besides, the Potency result in assay [8], in assay [9], in assay [10], in [12], in assay [13] and in assay [14] was “inactive” in each case. Further, the Potency entry in assay [15], in [19] and in assay [17] was “inactive” in each case. Also, in assay [2], the result was inactive. In addition, the max response in assay [11] was -5.46%.

With `CCOc1ccc(NC(=O)CC(C)=O)cc1`, the Potency entry in assay [1], in assay [3], in assay [4], in assay [5], in assay [6] and in assay [7] was “inactive” each time. Also, the Potency entry in assay [8], in assay [9], in assay [12], in assay [14], in assay [15] and in assay [19] was “inactive” throughout. For the same compound, the Potency entry in assay [16] and in [17] was “inactive” throughout. For the same compound, the call in assay [2] was inactive. Moreover, the activity change, positive = activation in assay [18] is -8.93%. In addition, in assay [11], the max response is -6.1%.

On to `C=CC[N+]1([C@H]2C[C@H]3[C@@H]4CC[C@H]5C[C@H](OC(C)=O)[C@@H](N6CCCCC6)C[C@]5(C)[C@H]4CC[C@]3(C)[C@H]2OC(=O)CC)CCCCC1`, for which the Potency result in assay [1], in assay [3], in assay [5], in assay [6], in assay [7] and in [9] was “inactive” throughout. Moreover, the Potency entry in [10], in assay [12], in assay [14], in [15], in assay [19] and in [16] was “inactive” in each case. Besides, the Potency result in assay [17] was “inactive”. The call in assay [2] was inactive. Besides, in [18], the activity change, positive = activation was -0.214% [at 42.5 µM]. The max response in assay [11] is -20.7%.

For `CC(=O)/C(C)=C/C1C(C)=CCCC1(C)C` (stereo not drawn), the Potency entry in assay [1], in [3], in [4], in assay [5], in assay [6] and in [7] was “inactive” in each case. Further, the Potency result in [9], in assay [13], in assay [14] and in assay [16] was “inactive” in each case. Also, the result in assay [2] was inactive. The activity change, positive = activation in assay [18] was 5.66%. Also, the Potency in [8], in [12] and in assay [17] was 17.4 µM (active) throughout. Further, the max response in assay [11] was -10.3%.

As to `CC(=O)OCCc1ccccc1`, the Potency entry in assay [1], in [3], in assay [4], in [5], in assay [6] and in assay [7] was “inactive” each time. Moreover, the Potency result in assay [8], in [9], in assay [10], in assay [12], in assay [13] and in [14] was “inactive” each time. The Potency entry in [15], in assay [19], in assay [16] and in [17] was “inactive” throughout. For the same compound, the result in [2] was inactive. Also, the max response in assay [11] was 10.1%.

Turning to `OCCC1CCCCN1` (stereo not drawn), the Potency result in assay [1], in assay [3], in [4], in assay [5], in assay [6] and in [7] was “inactive” each time. For the same compound, the Potency entry in assay [8], in assay [9], in assay [10], in [12], in [13] and in assay [14] was “inactive” each time. In addition, the Potency result in [15], in [19], in assay [16] and in assay [17] was “inactive” throughout. The compound was classed as inactive in assay [2]. Besides, the max response in assay [11] was -19.6%.

(Values after PubChem BioAssay (Tox21).)
